In article PMC8384837, “Expanding the binding specificity for RNA recognition by a PUF domain” one finds binding signal data, which are given here for seven sequences.

PUM1 PUF domain R5-FRR, sequence (Q14671 828-1176 C1007F/Q1011R): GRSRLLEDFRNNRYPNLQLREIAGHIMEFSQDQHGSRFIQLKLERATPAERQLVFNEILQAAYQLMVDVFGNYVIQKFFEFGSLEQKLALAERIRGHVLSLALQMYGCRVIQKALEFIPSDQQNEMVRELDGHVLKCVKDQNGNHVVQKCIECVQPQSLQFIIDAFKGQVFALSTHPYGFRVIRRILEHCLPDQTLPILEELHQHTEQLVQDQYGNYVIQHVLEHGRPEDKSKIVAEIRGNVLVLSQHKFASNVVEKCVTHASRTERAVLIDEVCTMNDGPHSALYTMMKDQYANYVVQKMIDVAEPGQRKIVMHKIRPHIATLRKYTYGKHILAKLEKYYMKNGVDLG
PUM1 PUF domain R4-SPW, sequence (Q14671 828-1176 N971S/H972P/Q975W): as the sequence (Q14671 828-1176 C1007F/Q1011R) above, with N144S, H145P, Q148W, F180C, R184Q counted along it
PUM1 PUF domain R3-GWG, sequence (Q14671 828-1176 C935G/R936W/Q939G): as the sequence (Q14671 828-1176 C1007F/Q1011R) above, with C108G, R109W, Q112G, F180C, R184Q counted along it

For the first test, the target named is PUM1 PUF domain R5-FRR (Homo sapiens, UniProt Q14671 828-1176, C1007F;Q1011R). As to the kind of experiment: yeast three-hybrid, YBZ-1, SC-Leu-His + 0.5 mM 3-AT, 4 days. To be noted: tags: N-Gal4 AD-HA kept; label: inside an RPR1-promoter hybrid RNA with tandem MS2 sites; ssRNA. In outline:
(§1)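 Matching RNA elements and Pumilio-1 PUF domain libraries, randomized at the three base-contacting residues of every repeat, were co-expressed from a centromeric plasmid in strain YBZ-1 (LexA–MS2 coat fusion, HIS3 reporter). The repeat regions were PCR-amplified and Illumina-sequenced from cells grown four days on SC-Leu (input) or SC-Leu-His + 0.5 mM 3-AT (selection). The interaction score is the log change in variant frequency from input to selection. It is computed in log2, with a pseudocount of 1 for absent variants.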
On to “GGCUAGAACUAGUGGAUCCCCCGGCGCCCGGCGGCUCGAGCCCGGGUAAGUGUUAAUAGUCUGCAUGCCGCCGGGCGCCAUGCCUGCAGGUCGACUCUAGAAAACAUG”, for which the binding signal is 3.38 log2 enrichment (interaction score).
For the sequence “GGCUAGAACUAGUGGAUCCCCCGGCGCCCGGCGGCUCGAGCCCGGGUAAGUGUCAAUAGUCUGCAUGCCGCCGGGCGCCAUGCCUGCAGGUCGACUCUAGAAAACAUG”, the binding signal was 4.1 log2 enrichment (interaction score).
In the case of “GGCUAGAACUAGUGGAUCCCCCGGCGCCCGGCGGCUCGAGCCCGGGUAAGUGUAAAUAGUCUGCAUGCCGCCGGGCGCCAUGCCUGCAGGUCGACUCUAGAAAACAUG”, the binding signal was 1.31 log2 enrichment (interaction score).

The next test concerns the target PUM1 PUF domain R4-SPW (Homo sapiens, UniProt Q14671 828-1176, N971S;H972P;Q975W). The description is as above. The note with it: tags: N-Gal4 AD-HA kept; label: inside an RPR1-promoter hybrid RNA with tandem MS2 sites; ssRNA. In outline: as §1
As for “GGCUAGAACUAGUGGAUCCCCCGGCGCCCGGCGGCUCGAGCCCGGGUAAGUGUACAUAGUCUGCAUGCCGCCGGGCGCCAUGCCUGCAGGUCGACUCUAGAAAACAUG”, the binding signal was 0.34 log2 enrichment (interaction score).
On the same count and under the same terms, to “GGCUAGAACUAGUGGAUCCCCCGGCGCCCGGCGGCUCGAGCCCGGGUAAGUGUAAAUAGUCUGCAUGCCGCCGGGCGCCAUGCCUGCAGGUCGACUCUAGAAAACAUG” belongs 3.13 log2 enrichment (interaction score); to “GGCUAGAACUAGUGGAUCCCCCGGCGCCCGGCGGCUCGAGCCCGGGUAAGUGUAUAUAGUCUGCAUGCCGCCGGGCGCCAUGCCUGCAGGUCGACUCUAGAAAACAUG”, 2.59 log2 enrichment (interaction score).

In a further test the target is PUM1 PUF domain R3-GWG (Homo sapiens, UniProt Q14671 828-1176, C935G;R936W;Q939G). The description is as above. To be noted: tags: N-Gal4 AD-HA kept; label: inside an RPR1-promoter hybrid RNA with tandem MS2 sites; ssRNA. In outline:
as §1
On to “GGCUAGAACUAGUGGAUCCCCCGGCGCCCGGCGGCUCGAGCCCGGGUAAGUGUAAGUAGUCUGCAUGCCGCCGGGCGCCAUGCCUGCAGGUCGACUCUAGAAAACAUG”, for which the binding signal was 3.17 log2 enrichment (interaction score).
Same read-out and setting: under “GGCUAGAACUAGUGGAUCCCCCGGCGCCCGGCGGCUCGAGCCCGGGUAAGUGUAAUUAGUCUGCAUGCCGCCGGGCGCCAUGCCUGCAGGUCGACUCUAGAAAACAUG” stands 1.55 log2 enrichment (interaction score).
Still for that read-out and setting: to “GGCUAGAACUAGUGGAUCCCCCGGCGCCCGGCGGCUCGAGCCCGGGUAAGUGUAAAUAGUCUGCAUGCCGCCGGGCGCCAUGCCUGCAGGUCGACUCUAGAAAACAUG” belongs 4.07 log2 enrichment (interaction score).
